Laboratory results from ChEMBL document CHEMBL3988442, “University of Dundee, Small-Polar-MMV Screening Library” (2021).

Experiments:
[1] = target: T1, Aspartate--tRNA(Asp/Asn) ligase (Mycobacterium tuberculosis (strain ATCC 25618 / H37Rv)) (UniProt P9WFW3); experiment: Assay for Asp RNA synthetase-1 from Mycobacterium tuberculosis; type: functional; set-up: scale not given: direction of the effect not stated beside the values; conditions: 30 µM; further: in the data most compounds retested in dose-response had high values
T1 sequence (whole entry): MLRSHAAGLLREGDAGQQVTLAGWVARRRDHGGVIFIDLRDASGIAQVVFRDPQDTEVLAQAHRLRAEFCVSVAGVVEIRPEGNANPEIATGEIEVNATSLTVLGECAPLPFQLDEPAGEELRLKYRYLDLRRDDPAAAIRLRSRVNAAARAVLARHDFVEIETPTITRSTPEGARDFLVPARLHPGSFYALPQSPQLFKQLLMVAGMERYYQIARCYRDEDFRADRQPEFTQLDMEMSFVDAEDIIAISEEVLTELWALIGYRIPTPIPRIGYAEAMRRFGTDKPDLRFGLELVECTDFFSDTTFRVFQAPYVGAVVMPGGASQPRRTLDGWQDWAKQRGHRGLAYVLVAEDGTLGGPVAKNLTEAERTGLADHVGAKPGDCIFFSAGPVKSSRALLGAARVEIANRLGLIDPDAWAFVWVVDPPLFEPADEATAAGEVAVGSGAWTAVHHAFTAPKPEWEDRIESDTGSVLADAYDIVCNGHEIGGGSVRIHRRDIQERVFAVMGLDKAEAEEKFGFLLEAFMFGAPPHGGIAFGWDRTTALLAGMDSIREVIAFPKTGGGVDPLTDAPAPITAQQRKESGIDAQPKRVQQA

[2] = target: Shiga toxin 2 (Escherichia coli O157:H7) (UniProt P09385+P09386); experiment: E. coli 0.157:H7 Shiga Toxin SOP - stx2 screening assay; type: functional; set-up: scale not given: direction of the effect not stated beside the values; conditions: 30 µM

SMILES: c1ccc(OCC2CC3(CCN(Cc4ccncc4)CC3)CO2)nc1 (stereo unspecified)
- Percent Effect [1]: 1.19%
- Percent Effect [2]: -30.5%

SMILES: O=C(Cn1cc(-c2ccccc2)ncc1=O)Nc1nnc[nH]1
- Percent Effect [1]: -0.342%
- Percent Effect [2]: 6.34%

SMILES: O=C(CC1CCCC1)N1C[C@@H]2CCN(c3cccnc3)C[C@@H]2C1
- Percent Effect [1]: 2%
- Percent Effect [2]: -5.1%
